# Source: PubChem (several laboratories)
# phage Ecoli inh = growth loss of phage-infected E. coli, primary screen, RecBCD inhibitor project, absorbance, with phage, HTS. inhibition, % at 11.9 µM. 360,000 compounds, 0.26% hits. AID 651602, 2012; in the data active means inhibition above about 11%
# E coli growth-1 = E. coli growth inhibition, primary screen, OD600 | Escherichia coli growth, 23 h; stronger effect = lower value | OD600 absorbance (test concentration not listed) | 330,000 compounds, 0.21% hits | AID 1053175, 2014;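 active means OD600 absorbance below the run mean of sample wells minus 3.6 SD, in any replicate, cut at about 0.56 in these data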
# AddAB inh = growth inhibition of E. coli expressing H. pylori AddAB, primary screen, AddAB inhibitor project, absorbance; inhibition, % at 11.9 µM; AID 435030, 2010; 330,000 compounds, 0.29% hits; in the data active means inhibition above about 12%;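 further: 0% = vehicle wells of infected cells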
# PfHsp90 set2 = growth inhibition of PfHsp90-expressing yeast, primary screen, antimalarial PfHsp90 inhibitor project, S. cerevisiae, BacTiter-Glo luminescence, single point, set 2; BacTiter-Glo ATP, 48 h; yeast lacking PDR1 and PDR3 efflux regulators; inhibition, % at 9.4 µM; 310,000 compounds, 0.32% hits; AID 504621, 2011;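 active means every replicate shows inhibition above about 80%, whatever the replicate mean, limit read from the data; inconclusive means mean inhibition reaches the set limit but some replicate falls short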;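 further: 0% = DMSO neutral controls and 100% = 20 µM radicicol positive controls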
# Tat export inh = E. coli Tat export inhibitors, primary screen, MC4100, TorA-mCherry reporter, fluorescence, single point; inhibition, % at 10 µM; 340,000 compounds, 0.036% hits;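 active means mean replicate inhibition at least 50% and at least half of replicates individually reaching 50%; inconclusive means only one of the two criteria met; inactive means neither criterion met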;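 further: exported cargo escapes ClpAP degradation while cytoplasmic cargo is degraded and loses fluorescence; 0% = median of neutral control wells and 100% = median of NaSCN control wells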
# E coli growth-2 = E. coli V3065 growth inhibition, primary screen, counter-screen for AddAB inhibitor project, absorbance, OD600; 18 h; 330,000 compounds, 0.27% hits; inhibition, % at 11.9 µM; AID 449728, 2010;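 active means inhibition above the campaign's mean inhibition across all tested compounds plus 3 SD, cut at about 9.9% in these data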;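 further: uninfected addAB+ strain grown without phage in ampicillin broth; 0% = DMSO wells and 100% = ciprofloxacin 0.95 µg/ml wells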
# RecBCD conf = growth loss of phage-infected RecBCD+ E. coli, confirmation, RecBCD inhibitor project, absorbance, E. coli V66, T4 gene 2 phage | shares compounds with phage Ecoli inh | E. coli V66 + T4 2- phage, growth OD | inhibition, % at 11.9 µM | 890 compounds, 45% hits;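 active means mean inhibition over triplicates exceeding the hit threshold derived in the original primary screen, cut at about 11% in these data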
# Ecoli viability = E. coli viability inhibition, counter-screen for RecBCD inhibitor project, absorbance, high throughput; inhibition, % at 11.9 µM; 890 compounds, 29% hits; shares compounds with phage Ecoli inh; absorbance (OD) growth; in the data active means inhibition above about 20%;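 further: E. coli strain V66 grown with compound alone and no phage infection; 0% = bacteria with DMSO vehicle only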
# AddAB counter = growth loss of phage-infected AddAB-carrying E. coli, confirmation, counter-screen for RecBCD inhibitor project, absorbance, E. coli V3065, T4 phage; shares compounds with phage Ecoli inh; E. coli expressing H. pylori AddAB + T4 phage, OD growth; gene 2 mutant T4, recBCD-deleted host; inhibition, % at 11.9 µM; 890 compounds, 45% hits;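 active means mean inhibition above the solvent-only control wells' mean plus 3 SD, cut at about 22% in these data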;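 further: higher means less bacterial growth from phage killing when AddAB is blocked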
# An asterisk follows results filed as active; ? = inconclusive; . = not tested or not shown. An excerpt weighted towards active compounds, which were near 0.69% of everything screened.
SMILES,phage Ecoli inh,E coli growth-1,AddAB inh,PfHsp90 set2,Tat export inh,E coli growth-2,RecBCD conf,Ecoli viability,AddAB counter
COC(=O)NN=Cc1cc(Cl)cc(Cl)c1OCc1ccc(F)cc1,.,0.62,.,.,.,.,.,.,.
O=[N+]([O-])c1ccc(N2CCN(Cc3ccccc3)CC2)c2c1no[n+]2[O-],12*,.,.,.,.,.,8,10,42*
CC(=NNC(=S)N1CCC1)c1ccccn1,41*,.,.,107*,0,.,43*,52*,41*
Oc1ccc(N=Nc2ccc3c(c2)OCCO3)c2cccnc12,15*,0.73,8,-58,2,6,7,9,8
O=C(CC1SC(=NS(=O)(=O)c2ccc(F)cc2)N(c2ccccc2)C1=O)Nc1ccccc1 (configuration not stated),.,0.7,.,.,.,.,.,.,.
CCN(CC)S(=O)(=O)c1cccc(NC(=O)Nc2cccc(C(F)(F)F)c2)c1,11*,0.64,9,.,13,7,2,4,2
O=[N+]([O-])c1ccc(O)c2ncccc12,62*,0.066*,64*,109*,20,67*,79*,74*,69*
CC1CCC[C@@]2(O1)OC(CCO)CC(O)C2O (some centres not stated),.,0.67,.,.,.,.,.,.,.
COc1ccc(S(=O)(=O)N(C)CC2Oc3ccc(NC(=O)C4CC4)cc3C(=O)N(C(C)CO)CC2C)cc1 (configuration not stated),.,0.7,.,.,.,.,.,.,.
COc1ccc(CC2CN3C(=NCC3C)N2CC(C)NC(=O)CCC2CCCCC2)cc1 (configuration not stated),.,0.67,.,.,.,.,.,.,.
Oc1ccc(C=NNC(=S)Nc2ccccc2)nc1,22*,.,.,.,.,.,22*,27*,32*
O=C(NNC(=O)c1cccc2ccccc12)c1ccc(Cl)cc1Cl,2,0.7,.,-2,6,.,.,.,.
O=C(NNC(=O)c1cc(Cl)ccc1O)c1ccc(NS(=O)(=O)c2cccs2)cc1,11*,0.67,5,5,-20,2,3,3,2
CCC(=O)NC(c1ccco1)c1cc(Br)c2cccnc2c1O (configuration not stated),20*,.,.,.,.,.,6,10,18
c1ccc(Nc2ccccc2Nc2ccccn2)nc1,2,0.71,2,.,0,4,.,.,.
COc1ccc(-c2nnc(NC(=O)c3ccc4c(c3)OCCO4)o2)cc1,-1,0.7,1,5,-8,-4,.,.,.
Cn1nnnc1SCc1ccc(F)cc1,20*,0.66,1,.,-1,-1,0,0,-1
O=C(C1=C(c2ccccc2)C(=O)c2ccccc2C1=O)c1ccccc1,11*,0.66,.,-28,0,.,-4,-3,5
COc1cccc(C(C[N+](=O)[O-])c2c(C)[nH]n(-c3ccccc3)c2=O)c1 (configuration not stated),2,.,3,14,-3,-1,.,.,.
Nc1nc(N)c2cc(Sc3cccc(C(F)(F)F)c3)ccc2n1,61*,.,.,.,.,.,67*,58*,86*
CCC(=Cc1ccccc1)c1cccc2[nH]c3c(OC)cccc3c12,.,0.71,.,.,.,.,.,.,.
O=Nc1c(-c2cccc([N+](=O)[O-])c2)nc2ncccn12,16*,.,5,.,.,2,72*,77*,100*
NC(=NOCc1ccccc1)c1nonc1N,.,0.69,.,.,.,.,.,.,.
CN=c1scc(-c2cccs2)n1/N=C/c1ccc(O)c(O)c1O,13*,.,11,10,2,10,5,6,8
CCC(CC)C1C(C#N)=C(N)Oc2cc(C)oc(=O)c21 (configuration not stated),0,0.66,4,-4,-2,3,.,.,.
SMILES,phage Ecoli inh,E coli growth-1,AddAB inh,PfHsp90 set2,Tat export inh,E coli growth-2,RecBCD conf,Ecoli viability,AddAB counter
CCCCn1c(CNC(=O)Cc2ccccc2)nc2ccccc21,100*,0.7,0,5,-3,-1,-3,-3,3
O=C(Nc1ccc(Cl)cn1)c1ccc([N+](=O)[O-])o1,18*,0.5,.,-11,-28,.,7,8,96*
Nc1nc(N)c2cc(Sc3ccc(Cl)cc3)ccc2n1,101*,.,.,.,.,.,102*,104*,103*
Cc1ccc(NC(=S)Nc2ccc(OC(F)F)c(Cl)c2)cc1F,11*,0.63,2,12,6,1,6,7,5
O=C(NCc1ccco1)c1ccc(Cn2cc([N+](=O)[O-])cn2)o1,4,0.69,0,-1,-11,-1,.,.,.
CC(=NNc1ccccc1[N+](=O)[O-])c1ccccc1O,.,0.69,.,.,.,.,.,.,.
O=C(Nc1ccccc1)c1ccc(Nc2c([N+](=O)[O-])cc([N+](=O)[O-])c3ccccc23)cc1,0,.,3,18,2,0,.,.,.
CCOc1ccc2c(c1)S/C(=C\c1cccs1)C(=O)N2,54*,0.69,1,-12,-7,0,0,1,5
Cn1cnc([N+](=O)[O-])c1Sc1ncnc2nc[nH]c12,2,0.7,2,-5,-2,1,.,.,.
C[n+]1ccc(/C=C/c2ccccc2O)c2ccccc21,1,0.66,1,14,-1,0,.,.,.
CC(C)C[C@@]12C(=O)N(c3cccc(F)c3)C(=O)N1C(c1ccc(Br)cc1)C1C(=O)N(C(C)(C)C)C(=O)C12 (some centres not stated),.,0.67,.,.,.,.,.,.,.
O=C(NN=C/C=C\c1ccc([N+](=O)[O-])cc1)c1cccnc1,.,0.66,.,.,.,.,.,.,.
CC(=O)Nc1nc(C)c(Oc2ccc(Cl)cc2)c(=O)[nH]1,0,0.63,4,-30,-1,2,.,.,.
CC1CCCC(C)N1N=Cc1ccccc1OC(F)F (configuration not stated),.,0.67,.,.,.,.,.,.,.
COc1cc(C=NNC(=S)NCC2CCCO2)cc(OC)c1OC (configuration not stated),.,0.68,.,.,.,.,.,.,.
